# Data reported in paper PMC5540273 (PLoS ONE, 2017).
# Values joined by “and” are separate entries in the source; they are usually repeats but may differ in a detail not shown here. Equal entries are not always repeated. Where two headings read alike, the source gives them in different places.
# Key:
# Conditions in all cases: concentration: 1 μM, replicates: in singlicate, n = 1
# MAP4K3 = system: MAP4K3
# MAP4K4 = system: MAP4K4
# MAP4K5 = system: MAP4K5
# MAPKAPK2 = system: MAPKAPK2
# MAPKAPK5 = system: MAPKAPK5
# MARK1 = system: MARK1
# MARK2 = system: MARK2
# MARK3 = system: MARK3
# MARK4 = system: MARK4
# MAST1 = system: MAST1
# MEK1 = system: T1, MEK1
# T1 construct: gene MAP2K1
# MEK2 = system: T2, MEK2
# T2 construct: gene MAP2K2
# MEK3 = system: T3, MEK3
# T3 construct: gene MAP2K3
# MEK4 = system: T4, MEK4
# T4 construct: gene MAP2K4
# MEK5 = system: T5, MEK5
# T5 construct: gene MAP2K5
# MEK6 = system: T6, MEK6
# T6 construct: gene MAP2K6
# MELK = system: MELK
# MERTK = system: MERTK
# MET = system: MET
# MINK = system: T7, MINK
# T7 construct: gene MINK1
# 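Note: KINOMEscan kinase panel screen.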
smiles,measurement,setting,value
COc1ccc(Nc2nccc(N3CCC(NC(=O)Nc4cc(C)ccc4C)C3)n2)cc1 (centres unmarked) [GSK1379741],%Inh,MAP4K3,0%
same,%Inh,MAP4K4,0%
same,%Inh,MAP4K5,0%
same,%Inh,MAPKAPK2,14%
same,%Inh,MAPKAPK5,0%
same,%Inh,MARK1,0%
same,%Inh,MARK2,0%
same,%Inh,MARK3,0%
same,%Inh,MARK4,0%
same,%Inh,MAST1,9%
same,%Inh,MEK1,0%
same,%Inh,MEK2,0%
same,%Inh,MEK3,0%
same,%Inh,MEK4,14%
same,%Inh,MEK5,44%
same,%Inh,MEK6,0%
same,%Inh,MELK,0%
same,%Inh,MERTK,24%
same,%Inh,MET,0%
same,%Inh,MINK,0%
c1ccc(-c2n[nH]cc2-c2ccnc3ccccc23)nc1 [GW271431],%Inh,MAP4K3,16%
same,%Inh,MAP4K4,23%
same,%Inh,MAP4K5,3%
same,%Inh,MAPKAPK2,9%
same,%Inh,MAPKAPK5,0%
same,%Inh,MARK1,0%
same,%Inh,MARK2,0%
same,%Inh,MARK3,0%
same,%Inh,MARK4,6%
same,%Inh,MAST1,0%
same,%Inh,MEK1,0%
same,%Inh,MEK2,0%
same,%Inh,MEK3,0%
same,%Inh,MEK4,32%
same,%Inh,MEK5,30%
same,%Inh,MEK6,0%
same,%Inh,MELK,10%
same,%Inh,MERTK,34%
same,%Inh,MET,0%
same,%Inh,MINK,54%
COc1ccc(CNC(=O)NC2CCN(c3ccnc(Nc4ccc(OC)cc4)n3)C2)cc1 (centres unmarked) [GSK1379727],%Inh,MAP4K3,0%
same,%Inh,MAP4K4,0%
same,%Inh,MAP4K5,0%
same,%Inh,MAPKAPK2,20%
same,%Inh,MAPKAPK5,0%
same,%Inh,MARK1,0%
same,%Inh,MARK2,0%
same,%Inh,MARK3,0%
same,%Inh,MARK4,0%
same,%Inh,MAST1,0%
same,%Inh,MEK1,0%
same,%Inh,MEK2,0%
same,%Inh,MEK3,0%
same,%Inh,MEK4,17%
same,%Inh,MEK5,37%
same,%Inh,MEK6,0%
same,%Inh,MELK,4%
same,%Inh,MERTK,16%
same,%Inh,MET,0%
same,%Inh,MINK,4%
Cl.Oc1cccc(Nc2ccnc3cc(-c4ccncc4)ccc23)c1 [GW494601],%Inh,MAP4K3,0%
same,%Inh,MAP4K4,47%
same,%Inh,MAP4K5,20%
same,%Inh,MAPKAPK2,0%
same,%Inh,MAPKAPK5,0%
same,%Inh,MARK1,6%
same,%Inh,MARK2,0%
same,%Inh,MARK3,0%
same,%Inh,MARK4,10%
same,%Inh,MAST1,51%
same,%Inh,MEK1,33%
same,%Inh,MEK2,100%
same,%Inh,MEK3,0%
same,%Inh,MEK4,18%
same,%Inh,MEK5,99.8%
same,%Inh,MEK6,0%
same,%Inh,MELK,0%
same,%Inh,MERTK,46%
same,%Inh,MET,0%
same,%Inh,MINK,79%
Cl.Cl.Cl.Fc1ccc(-c2ncn(C3CCNCC3)c2-c2ccnc(Nc3ccccc3)n2)cc1 [SB-238039],%Inh,MAP4K3; 1 µM,41% and 5%
same,%Inh,MAP4K4; 1 µM,74% and 60%
same,%Inh,MAP4K5; 1 µM,94.1% and 85%
same,%Inh,MAPKAPK2; 1 µM,2% and 33%
same,%Inh,MAPKAPK5; 1 µM,0% and 9%
same,%Inh,MARK1; 1 µM,13% and 10%
same,%Inh,MARK2; 1 µM,43% and 42%
same,%Inh,MARK3; 1 µM,10% and 0%
same,%Inh,MARK4; 1 µM,27% and 11%
same,%Inh,MAST1; 1 µM,52% and 37%
same,%Inh,MEK1; 1 µM,36% and 3%
same,%Inh,MEK2; 1 µM,58% and 26%
same,%Inh,MEK3; 1 µM,45% and 44%
same,%Inh,MEK4; 1 µM,31% and 6%
same,%Inh,MEK5; 1 µM,47% and 18%
same,%Inh,MEK6; 1 µM,59% and 42%
same,%Inh,MELK; 1 µM,51% and 31%
same,%Inh,MERTK; 1 µM,15% and 0%
same,%Inh,MET; 1 µM,8% and 0%
same,%Inh,MINK; 1 µM,89% and 88%
c1ccc(-c2cc(-c3c[nH]nc3-c3ccccn3)ccn2)cc1 [GW576604],%Inh,MAP4K3,0%
same,%Inh,MAP4K4,22%
same,%Inh,MAP4K5,0%
same,%Inh,MAPKAPK2,6%
same,%Inh,MAPKAPK5,0%
same,%Inh,MARK1,0%
same,%Inh,MARK2,0%
same,%Inh,MARK3,0%
same,%Inh,MARK4,0%
same,%Inh,MAST1,13%
same,%Inh,MEK1,0%
same,%Inh,MEK2,0%
same,%Inh,MEK3,0%
same,%Inh,MEK4,16%
same,%Inh,MEK5,41%
same,%Inh,MEK6,0%
same,%Inh,MELK,1%
same,%Inh,MERTK,0%
same,%Inh,MET,13%
same,%Inh,MINK,71%
Cn1cc(-c2ccc3c(c2)CCN3C(=O)Cc2ccccc2Cl)c2c(N)ncnc21 [GSK2608885],%Inh,MAP4K3,70%
same,%Inh,MAP4K4,58%
same,%Inh,MAP4K5,96.3%
same,%Inh,MAPKAPK2,0%
same,%Inh,MAPKAPK5,3%
same,%Inh,MARK1,16%
same,%Inh,MARK2,0%
same,%Inh,MARK3,46%
same,%Inh,MARK4,19%
same,%Inh,MAST1,0%
same,%Inh,MEK1,70%
same,%Inh,MEK2,90.6%
same,%Inh,MEK3,3%
same,%Inh,MEK4,17%
same,%Inh,MEK5,99.7%
same,%Inh,MEK6,47%
same,%Inh,MELK,0%
same,%Inh,MERTK,93.2%
same,%Inh,MET,88%
same,%Inh,MINK,8%
Cc1c2ccc(N(C)c3ccnc(Nc4cccc(S(N)(=O)=O)c4)n3)cc2nn1Cc1ccccc1.Cl.Cl [GW787226],%Inh,MAP4K3,70%
same,%Inh,MAP4K4,33%
same,%Inh,MAP4K5,87%
same,%Inh,MAPKAPK2,0%
same,%Inh,MAPKAPK5,0%
same,%Inh,MARK1,18%
same,%Inh,MARK2,0%
same,%Inh,MARK3,49%
same,%Inh,MARK4,36%
same,%Inh,MAST1,0%
same,%Inh,MEK1,12%
same,%Inh,MEK2,34%
same,%Inh,MEK3,29%
same,%Inh,MEK4,75%
same,%Inh,MEK5,98.4%
same,%Inh,MEK6,23%
same,%Inh,MELK,16%
same,%Inh,MERTK,70%
same,%Inh,MET,60%
same,%Inh,MINK,54%
CN(C1=C(c2ccccc2)C(=O)NC1=O)c1ccccc1 [SB-334860],%Inh,MAP4K3,8%
same,%Inh,MAP4K4,16%
same,%Inh,MAP4K5,9%
same,%Inh,MAPKAPK2,8%
same,%Inh,MAPKAPK5,0%
same,%Inh,MARK1,0%
same,%Inh,MARK2,3%
same,%Inh,MARK3,0%
same,%Inh,MARK4,0%
same,%Inh,MAST1,0%
same,%Inh,MEK1,0%
same,%Inh,MEK2,0%
same,%Inh,MEK3,7%
same,%Inh,MEK4,14%
same,%Inh,MEK5,34%
same,%Inh,MEK6,0%
same,%Inh,MELK,24%
same,%Inh,MERTK,0%
same,%Inh,MET,0%
same,%Inh,MINK,23%
Cc1cccc(-c2nc(-c3ccc(S(C)(=O)=O)cc3)sc2-c2ccncc2)c1,%Inh,MAP4K3,0%
same,%Inh,MAP4K4,30%
same,%Inh,MAP4K5,0%
same,%Inh,MAPKAPK2,1%
same,%Inh,MAPKAPK5,0%
same,%Inh,MARK1,34%
same,%Inh,MARK2,0%
same,%Inh,MARK3,0%
same,%Inh,MARK4,31%
same,%Inh,MAST1,31%
same,%Inh,MEK1,2%
same,%Inh,MEK2,1%
same,%Inh,MEK3,0%
same,%Inh,MEK4,27%
same,%Inh,MEK5,12%
same,%Inh,MEK6,14%
same,%Inh,MELK,5%
same,%Inh,MERTK,12%
same,%Inh,MET,10%
same,%Inh,MINK,16%
